“And” between values parts separate entries of the source, which are not always exact repeats. Equal values may be shown once. In all, about 5,500 compounds went through this assay and about 2,000 (36%) were called active. About 18% were inconclusive and are not listed. No stated cut-off is given here; in the data, active means normalized growth mostly below about 0.91 (no sharp cut-off); inconclusive means no clear call, values can overlap the other calls; inactive means mostly above about 0.92. The list shows a part of the results. Where a SMILES comes first, the peptide text is derived from it. Side-chain parts run from the residue outwards. [ ]: non-standard residue; d: D form. The star is where a group is joined. X1 = CCC(C)C(N)C1=NC(C(=O)*)CS1; Orn = NCCC[CH](N)C(=O)O
Experiment: chemical genetic growth profiling, strain panel (AID 1159580);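 further: tested at 20 µM; growth read once vehicle control cultures reached saturation at 30 °C; 1 = growth at the plate median or of vehicle wells; lower values mean less growth of the strain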
Settings: S. cerevisiae deletion strains, growth OD

Measured: normalized growth

CCC(C)C(N)C1=NC(C(=O)NC(CC(C)C)C(=O)NC(CCC(=O)O)C(=O)NC(C(=O)NCCCCC2NC(=O)C(CC(N)=O)NC(=O)C(CC(=O)O)NC(=O)C(Cc3cnc[nH]3)NC(=O)C(Cc3ccccc3)NC(=O)C(C(C)CC)NC(=O)C(CCCN)NC2=O)C(C)CC)CS1 (stereo not drawn) (cyclo(DNK([Ile-Glu-Leu-X1])[Orn]IFH); configuration not given here)
inactive: locus YAL013W, strain DEP1, active compounds read low 1.01 | locus YAL021C, strain ccr4, active compounds read low 0.992 | locus YAL026C, strain drs2, active compounds read low 0.929 | locus YAL030W, strain snc1, active compounds read low 0.997 | locus YBL061C, strain skt5, active compounds read low 1 | locus YBR009C, strain hhf1, active compounds read low 0.952 | locus YBR021W, strain FUR4, active compounds read low 1.01 | locus YBR023C, strain chs3, active compounds read low 1.02 | locus YBR171W, strain sec66, active compounds read low 1 | locus YBR229C, strain ROT2, active compounds read low 0.991 | locus YBR231C, strain swc5, active compounds read low 0.999 | locus YBR279W, strain paf1, active compounds read low 1.01 | locus YCL011C, strain gbp2, active compounds read low 0.968 | locus YCL016C, strain dcc1, active compounds read low 0.981 | locus YCL029C, strain bik1, active compounds read low 1.01 | locus YCL061C, strain MRC1, active compounds read low 0.993 | locus YCL069W, strain vba3, active compounds read low 1 | locus YCR088W, strain abp1, active compounds read low 1.01 | locus YDL005C, strain med2, active compounds read low 0.999 | locus YDL035C, strain GPR1, active compounds read low 0.998 | locus YDL040C, strain nat1, active compounds read low 1.01 | locus YDL074C, strain BRE1, active compounds read low 1.04 | locus YDL101C, strain DUN1, active compounds read low 1 | locus YDL185W, strain tfp1, active compounds read low 1.04 | locus YDL192W, strain arf1, active compounds read low 1 | locus YDR001C, strain nth1, active compounds read low 0.987 | locus YDR069C, strain doa4, active compounds read low 1.02 | locus YDR101C, strain arx1, active compounds read low 1.02 | locus YDR137W, strain rgp1, active compounds read low 0.992 | locus YDR150W, strain NUM1, active compounds read low 1 | locus YDR159W, strain sac3, active compounds read low 0.996 | locus YDR162C, strain NBP2, active compounds read low 0.976 | locus YDR195W, strain ref2 0.976 | locus YDR297W, strain sur2, active compounds read low 1.01 | locus YDR318W, strain mcm21, active compounds read low 0.989 | locus YDR334W, strain swr1, active compounds read low 1.01 | locus YDR335W, strain msn5, active compounds read low 1.01 | locus YDR388W, active compounds read low 1.01 | locus YDR392W, strain spt3, active compounds read low 0.94 | locus YDR502C, strain sam2, active compounds read low 1.01 | locus YEL003W, strain gim4, active compounds read low 1.01 | locus YEL037C, strain rad23, active compounds read low 1.01 | locus YEL061C, strain CIN8 (second series), active compounds read low 1.01 | locus YEL061C, strain CIN8, active compounds read low 0.998 | locus YER015W, strain faa2, active compounds read low 1.01 | locus YER016W, strain bim1, active compounds read low 1 | locus YER110C, active compounds read low 1 | locus YER111C, strain swi4, active compounds read low 1.01 | locus YER155C, strain BEM2 (second series), active compounds read low 1.01 | locus YER155C, strain BEM2, active compounds read low 0.992 | locus YER167W, strain BCK2, active compounds read low 1.01 | locus YFR010W, strain ubp6, active compounds read low 1.03 | locus YGL078C, strain dbp3, active compounds read low 1.01 | locus YGL086W, strain mad1, active compounds read low 1.05 | locus YGL167C, strain pmr1, active compounds read low 1.02 | locus YGL173C, strain kem1, active compounds read low 1 | locus YGL227W, strain vid30, active compounds read low 1 | locus YGL240W, strain doc1, active compounds read low 1.03 | locus YGL248W, strain PDE1, active compounds read low 1 | locus YGL253W, strain hxk2, active compounds read low 0.993 | locus YGR135W, strain pre9, active compounds read low 1.01 | locus YGR252W, strain gcn5, active compounds read low 0.924 | locus YHR013C, strain ard1, active compounds read low 0.991 | locus YHR027C, strain rpn1, active compounds read low 1.01 | locus YHR030C, strain SLT2, active compounds read low 1 and 1.02 | locus YHR079C, strain IRE1 (second series), active compounds read low 1 | locus YHR079C, strain IRE1, active compounds read low 1.05 | locus YHR094C, strain hxt1, active compounds read low 0.993 | locus YHR129C, strain ARP1, active compounds read low 0.994 | locus YHR142W, strain chs7, active compounds read low 1.04 | locus YHR200W, strain rpn10, active compounds read low 0.984 | locus YIL066C, strain RNR3, active compounds read low 1 | locus YIL073C, strain SPO22, active compounds read low 1.19 | locus YIL125W, strain kgd1, active compounds read low 1.01 | locus YIR030C, strain dcg1, active compounds read low 0.993 | locus YJL092W, strain hpr5, active compounds read low 1 | locus YJL095W, strain BCK1 (second series), active compounds read low 1.01 | locus YJL095W, strain BCK1, active compounds read low 0.999 and 1.04 | locus YJL115W, strain asf1, active compounds read low 0.989 | locus YJL129C, strain trk1, active compounds read low 1.02 | locus YJL134W, strain LCB3, active compounds read low 1 | locus YJL154C, strain vps35, active compounds read low 1 | locus YJL164C, strain tpk1, active compounds read low 0.972 | locus YJL166W, strain qcr8, active compounds read low 1.01 | locus YJL168C, strain set2, active compounds read low 1.01 | locus YJL187C, strain SWE1 (second series), active compounds read low 0.997 | locus YJL187C, strain SWE1, active compounds read low 1 | locus YJR043C, strain POL32, active compounds read low 0.996 | locus YJR066W, strain TOR1, active compounds read low 0.969
